Structures are written as SMILES. “And” between values parts separate entries of the source, which are not always exact repeats. Equal values may be shown once. Inconclusive results are not listed. A structure can be active in one record and inactive in another. The source made the active and inactive calls. Unless noted, calls follow the shape of the dose curve; as a rule, active = well fitted curve in the direction sought with a large enough effect; inconclusive = small, poorly fitted or top-dose-only effect, or another doubt; inactive = no such curve, though single readings can be large; an effect the other way counts as inactive or inconclusive. Bounds are passed on as bounds.

In assay [1] the target is Cytochrome P450 1A2 (Homo sapiens) (UniProt P05177). Description: p450-cyp1a2 (AID 410; calls by dose curve; also: potency is read from the fitted curve at half-maximal effect;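 as to activity change, negative = inhibition: -100% = full effect of reference inhibitor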). The method, boiled down:
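Luminescent demethylation readout: Luciferin-ME (100uM, equal to Km) turned over by 20nM CYP1A2 for 60 min at room temperature after NADPH regeneration addition, following 10 min compound preincubation. Normalization used 57 uM furafylline as full inhibition.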

In assay [2] the target is Glucocorticoid receptor (Homo sapiens) (UniProt P04150). Description: GR-GFP Redistribution (AID 450;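 active = compounds whose dose series gives a full or clear partial fitted curve of increased nuclear translocation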; also: potency is read from the fitted curve at half-maximal effect). Particulars: U2OS GR-GFP nuclear translocation, laser cytometry, 2 h.
Assay [3] shares this target. Briefly: GR-EFC Redistribution (AID 451; calls by dose curve; also: potency is read from the fitted curve at half-maximal effect). As to conditions: CHO-K1 GR-EFC translocation, beta-gal luminescence, 2 h. The method, boiled down:
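CHO-K1 cells expressing nuclear EA and GR-ED fragments of b-gal; compounds titrated up to 46 uM final, 2 h at 37 C. GR nuclear translocation read as complemented b-gal luminescence after 1 h RT detection.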

Assay [4] deals with Mitogen-activated protein kinase 10 (Mus musculus) (UniProt Q61831). Description: JNK3 AlphaScreen Assay (AID 530; active = well fitted curve in either direction with a large enough effect, not every such curve was filed as active;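 also: kinase came from lysate of stimulated human HepG2 cells; signal reports phosphorylation of biotinylated GST-cJun 1-79 at Ser73 with 10 µM ATP; % is scaled to controls: 0 for no effect and ±100 for the full control effect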). The method, boiled down:
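Activity was read by AlphaScreen after JNK3-containing HepG2 lysate (cytokine pre-activated) phosphorylated biotinylated GST-cJun with 10 uM ATP at room temperature. Phospho-Ser73 cJun antibody with Protein-A acceptor beads provided detection.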
On the technique in general: Bead proximity is the source of the signal in Alpha formats.

Assay [5] addresses 3',5'-cyclic-AMP phosphodiesterase 4B (Homo sapiens) (UniProt Q07343). Briefly: qHTS Assay for Inhibitors of PDE-IV (AID 607; active = well fitted activation curve with a large enough effect in the main read-out, with a control signal flat, not every such curve was filed as active; also: % of control where 0% means no effect). The method in brief: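 ACTOne HEK293 cells carry a modified cAMP-gated CNG channel and express endogenous PDE4; plated 1000 cells/well, compounds up to 22.9 uM final. Membrane-potential dye fluorescence (ex 535/em 590) was read; parental cells received 10 uM forskolin + 100 uM RO 20-1724.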
Background: qHTS replaces the single test concentration by a dilution series.

A short description of assay [6]: qHTS Assay for Lipid Storage Modulators (AID 1519; calls by dose curve). As to conditions: Drosophila S3 cells, BODIPY lipid droplet/cell ratio, laser cytometry, cells loaded with oleic acid. The method in brief: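 Cells seeded at 5,000 per well were treated with compounds over a concentration series and loaded with oleic acid (400 uM, as added). Lipid droplet fluorescence (488 nm excitation, 500-530 nm channel) was read by laser-scanning cytometry and normalized to 20 uM Triacsin C.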

Assay [7] concerns the target Ubiquitin carboxyl-terminal hydrolase 1 (Homo sapiens) (UniProt O94782). Description: Inhibitors of USP1/UAF1: Pilot qHTS (AID 504865).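 Also: rhodamine fluorescence freed from ubiquitin-rhodamine substrate followed over time; top concentration of the series differs between compounds; % is scaled to controls: 0 for no effect and ±100 for the full control effect; nearly all actives have a fitted effect of over 35% in size.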 The method in brief: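 USP1/UAF1 complex at 1 nM preincubated 15 min at room temperature with compound, then Ub-Rho substrate added at 150 nM final. Fluorescence (480/540 nm) read kinetically in 50 mM HEPES pH 7.8, 0.5 mM EDTA, 1 mM TCEP, 0.1 mg/ml BSA, 0.01% Tween-20.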

Assay [8] has as its target DNA dC->dU-editing enzyme APOBEC-3G (Homo sapiens) (UniProt Q9HC16). Briefly: qHTS for inhibitors of Vif-A3G interactions: Validation (AID 588379). Also: 0% is about no effect. The method, boiled down: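 Yellow fluorescence (Ex 488, Em 500-530) of Vif-coexpressing HeLa A3G-eYFP cells, scanned by Acumen cytometer, reports blocked A3G degradation. Cells plated at 700/well overnight at 37 deg C before compound addition, then a further overnight compound incubation at 37 deg C.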

Assay [9] relates to Zika virus NS2B-NS3 protease. Description: Primary screen GU AMC qHTS for Zika virus inhibitors (AID 1347154).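 Also: 0% = no-inhibitor control and -100% = no-enzyme control; nearly all actives have a fitted effect of over 70% in size.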 The method, boiled down: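 Unlinked Zika NS2B hydrophilic domain–NS3 protease complex at 25 nM in 10 mM Tris-HCl pH 8.0, 0.01% Tween 20, with an AMC peptide substrate. Fluorescence change (340/450 nm) over 15 min at room temperature, normalized to controls, fitted to 4-parameter Hill.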

The nature of assay [10]: Primary qHTS for small molecule stabilizers of the endoplasmic reticulum resident proteome: Secreted ER Calcium Modulated Protein (SERCaMP) assay (AID 1508630). Also: % is scaled to controls: 0 for no effect and ±100 for the full control effect. The method, boiled down: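 The SH-SY5Y reporter protocol was run at 3 concentrations up to 38.3 uM (primary) or 11 concentrations (follow-up): 16 h compound, 100 nM thapsigargin for 4 h, then extracellular luciferase luminescence.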

A short description of assay [11]: AP1 Signaling Pathway (AID 357; active = well fitted curve in either direction with a large enough effect, not every such curve was filed as active; also: % is scaled to controls: 0 for no effect and ±100 for the full control effect). As to conditions: ME-180 AP-1-bla reporter, EGF-induced, beta-lactamase ratio, 5 h; at 38 µM (top of the series). The method in brief: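 Cells are seeded overnight, exposed to compound titrations and an EC50 level of EGF for 5 hours at 37 °C, then loaded with CCF4 dye for 2.5 hours. Beta-lactamase activity under the AP-1 element is read as a blue/green ratio.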

Assay [12] is described as follows: NFAT Signaling Pathway (AID 444; active = well fitted curve in either direction with a large enough effect, not every such curve was filed as active;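 also: carbachol stimulus at about its EC50 of 1 µM final; % is scaled to controls: 0 for no effect and ±100 for the full control effect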). Particulars: Jurkat NFAT-bla M1, carbachol, beta-lactamase ratio, 5 h. The method, boiled down:
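Jurkat cells with NFAT-driven β-lactamase reporter and co-expressed M1 receptor, stimulated with carbachol (final 1 uM, ~EC50), compound titration, 5 h at 37 °C. CCF4 loaded 1 h at RT; 460/530 nm ratio gave %activity and AC50.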

A short description of assay [13]: Stat Signaling Pathway (AID 446; active = well fitted curve in either direction with a large enough effect, not every such curve was filed as active). As to conditions: ME-180 (cervical carcinoma) SIE beta-lactamase reporter, IL-6 stimulated, 5 h. The method, boiled down: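 Compound effects on IL-6-induced STAT reporter activity were measured in ME-180 cells. After overnight culture, cells were co-treated with 40 pM IL-6 for 5 hrs before beta-lactamase substrate loading at room temperature.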
The target of assay [14] is Guanine nucleotide-binding protein G(i) subunit alpha-1 (Homo sapiens) (UniProt P63096). Briefly: qHTS Assay for Inhibitors of RGS12 GoLoco Motif Activity (Green Fluorophore) (AID 879).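 Also: 0% = labeled peptide with Gαi1 and full inhibition = labeled peptide alone without protein; negative values mean loss of peptide binding seen as reduced polarization.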 The method in brief: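 A drop in FITC polarization marked displacement of the FITC-tagged RGS12 GoLoco peptide (10 nM) from Gαi1 (50 nM). Compounds were incubated 10 min at room temperature in Tris pH 7.5 buffer containing 150 mM NaCl, 0.1 mM GDP and 0.05% NP40; unlabeled peptide titration served as control.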

In assay [15] the target is Cytochrome P450 3A4 (Homo sapiens) (UniProt P08684). Briefly: qHTS Assay for Activators of Cytochrome P450 3A4 (AID 885). Also: nearly all actives have a fitted effect of over 65% in size. The method in brief: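 CYP3A4 activity: Luciferin-PPXE O-dealkylation, 25uM substrate, 200mM KPO4, RT throughout. Read-out is luciferase luminescence; higher values reflect activation.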
Assay [16] in a line: qHTS Assay for Identification of Small Molecule Agonists for Thrombopoietin (TPO) Signaling Pathway (AID 917). Also: % is scaled to controls: 0 for no effect and ±100 for the full control effect. The method, boiled down:
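Stimulation at the TPO EC50 (26 pM final) was used to detect activators. Ba/F3 mouse cells bearing human TPO receptor and a luciferase reporter under the Glycoprotein IIb promoter were exposed to compounds for 24 hrs at 37 C.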

In assay [17] the target is Alpha-galactosidase A (Homo sapiens) (UniProt P06280). Description: Counterscreen for Glucocerebrosidase Inhibitors: qHTS Assay for Human alpha-Galactosidase at pH 4.5 (AID 992). Also: 0% is about no effect. The method in brief: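 Citrate buffer pH 4.5, Tween-20 0.005%. Enzyme 2 nM, substrate 80 uM, 20 min RT. Stop pH 10. Fluorescence Ex 365/Em 440. AC50 by Hill fit.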
Background: Counterscreens check selectivity or assay interference.

For assay [18], the target named is alpha-glucosidase (Oryza sativa, rice) (UniProt Q653V4). Description: Counterscreen for Glucocerebrosidase Inhibitors: qHTS Assay for Rice alpha-Glucosidase at pH 5.0 (AID 997).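 Also: 0% = full activity with enzyme and -100% = basal without enzyme.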 The method in brief:
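Endpoint fluorogenic assay at pH 5.0: compounds (0.7 nM to 77 uM) titrated against 4 nM rice enzyme and 400 uM 4-MU-alpha-glucoside for 20 min at room temperature; NaOH/glycine stop, read ex 365/em 440 nm, Hill-fitted AC50.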

The mark [19] stands for this setting: measured here: cell count channel max response.
Where [20] appears, read: measured here: lipid channel max response.

Sequence of 3',5'-cyclic-AMP phosphodiesterase 4B (Homo sapiens) (Q07343 whole entry, looked up): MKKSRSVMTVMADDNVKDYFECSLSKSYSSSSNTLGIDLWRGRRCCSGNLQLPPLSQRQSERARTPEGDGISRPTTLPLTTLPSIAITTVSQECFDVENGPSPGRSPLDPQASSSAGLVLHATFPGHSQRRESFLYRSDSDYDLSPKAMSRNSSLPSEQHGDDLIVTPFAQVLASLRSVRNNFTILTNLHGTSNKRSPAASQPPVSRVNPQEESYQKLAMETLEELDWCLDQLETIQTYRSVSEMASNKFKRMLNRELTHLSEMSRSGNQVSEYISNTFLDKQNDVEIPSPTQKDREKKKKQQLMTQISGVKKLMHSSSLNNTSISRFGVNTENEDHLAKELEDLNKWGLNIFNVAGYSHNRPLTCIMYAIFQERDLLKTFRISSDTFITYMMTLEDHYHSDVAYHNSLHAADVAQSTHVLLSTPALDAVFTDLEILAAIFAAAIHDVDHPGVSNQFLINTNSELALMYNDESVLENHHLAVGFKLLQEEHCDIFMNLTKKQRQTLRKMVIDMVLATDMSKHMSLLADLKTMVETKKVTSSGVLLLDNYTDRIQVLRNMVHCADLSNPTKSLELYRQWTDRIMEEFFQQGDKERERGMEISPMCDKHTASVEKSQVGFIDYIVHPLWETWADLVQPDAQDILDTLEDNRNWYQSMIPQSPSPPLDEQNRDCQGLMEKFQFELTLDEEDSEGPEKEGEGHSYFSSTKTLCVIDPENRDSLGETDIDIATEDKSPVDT
Sequence of Glucocorticoid receptor (Homo sapiens) (P04150 whole entry, looked up): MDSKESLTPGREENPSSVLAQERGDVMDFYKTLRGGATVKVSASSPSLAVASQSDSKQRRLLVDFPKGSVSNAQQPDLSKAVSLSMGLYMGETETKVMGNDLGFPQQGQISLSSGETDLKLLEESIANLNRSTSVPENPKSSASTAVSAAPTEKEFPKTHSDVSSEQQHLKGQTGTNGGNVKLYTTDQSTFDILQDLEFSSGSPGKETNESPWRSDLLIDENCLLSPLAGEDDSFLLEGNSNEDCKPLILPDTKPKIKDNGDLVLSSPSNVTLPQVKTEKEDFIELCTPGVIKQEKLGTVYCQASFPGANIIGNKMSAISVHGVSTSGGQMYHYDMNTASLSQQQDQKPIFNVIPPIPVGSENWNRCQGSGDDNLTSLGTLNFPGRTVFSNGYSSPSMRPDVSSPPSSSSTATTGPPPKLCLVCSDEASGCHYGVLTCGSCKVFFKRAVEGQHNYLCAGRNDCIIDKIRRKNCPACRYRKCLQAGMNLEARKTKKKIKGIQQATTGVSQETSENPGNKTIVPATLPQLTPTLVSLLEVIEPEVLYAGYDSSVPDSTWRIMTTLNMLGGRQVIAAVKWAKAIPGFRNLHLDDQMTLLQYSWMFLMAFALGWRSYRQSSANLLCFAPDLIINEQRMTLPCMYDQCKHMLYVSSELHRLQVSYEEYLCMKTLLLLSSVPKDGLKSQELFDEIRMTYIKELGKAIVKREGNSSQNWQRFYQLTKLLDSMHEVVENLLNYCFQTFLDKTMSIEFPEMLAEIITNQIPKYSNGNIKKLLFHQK
Sequence of Cytochrome P450 1A2 (Homo sapiens) (P05177 whole entry, looked up): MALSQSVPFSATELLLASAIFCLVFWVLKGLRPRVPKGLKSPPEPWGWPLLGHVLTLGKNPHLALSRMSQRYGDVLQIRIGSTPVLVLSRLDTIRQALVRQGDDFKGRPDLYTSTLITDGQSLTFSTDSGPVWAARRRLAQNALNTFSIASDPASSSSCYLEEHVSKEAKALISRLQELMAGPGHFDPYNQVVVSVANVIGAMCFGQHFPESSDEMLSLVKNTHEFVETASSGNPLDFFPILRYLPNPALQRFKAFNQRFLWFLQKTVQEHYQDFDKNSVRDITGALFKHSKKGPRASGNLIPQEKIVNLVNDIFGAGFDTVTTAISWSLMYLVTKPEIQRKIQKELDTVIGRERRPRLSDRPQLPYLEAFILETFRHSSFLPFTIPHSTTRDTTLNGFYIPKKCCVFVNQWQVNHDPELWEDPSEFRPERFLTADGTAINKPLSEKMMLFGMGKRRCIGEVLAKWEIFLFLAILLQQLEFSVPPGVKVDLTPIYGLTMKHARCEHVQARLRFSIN
Sequence of DNA dC->dU-editing enzyme APOBEC-3G (Homo sapiens) (Q9HC16 whole entry, looked up): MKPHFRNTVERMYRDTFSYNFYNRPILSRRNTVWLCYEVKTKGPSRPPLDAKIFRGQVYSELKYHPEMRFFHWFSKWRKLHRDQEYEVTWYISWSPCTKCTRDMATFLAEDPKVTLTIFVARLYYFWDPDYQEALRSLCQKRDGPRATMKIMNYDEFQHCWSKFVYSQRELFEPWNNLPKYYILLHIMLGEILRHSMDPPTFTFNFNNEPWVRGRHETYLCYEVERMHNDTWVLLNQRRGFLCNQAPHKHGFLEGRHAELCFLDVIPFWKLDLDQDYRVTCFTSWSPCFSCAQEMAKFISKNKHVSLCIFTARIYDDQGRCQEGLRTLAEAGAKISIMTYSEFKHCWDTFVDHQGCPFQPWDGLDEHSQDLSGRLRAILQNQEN
Sequence of Ubiquitin carboxyl-terminal hydrolase 1 (Homo sapiens) (O94782 whole entry, looked up): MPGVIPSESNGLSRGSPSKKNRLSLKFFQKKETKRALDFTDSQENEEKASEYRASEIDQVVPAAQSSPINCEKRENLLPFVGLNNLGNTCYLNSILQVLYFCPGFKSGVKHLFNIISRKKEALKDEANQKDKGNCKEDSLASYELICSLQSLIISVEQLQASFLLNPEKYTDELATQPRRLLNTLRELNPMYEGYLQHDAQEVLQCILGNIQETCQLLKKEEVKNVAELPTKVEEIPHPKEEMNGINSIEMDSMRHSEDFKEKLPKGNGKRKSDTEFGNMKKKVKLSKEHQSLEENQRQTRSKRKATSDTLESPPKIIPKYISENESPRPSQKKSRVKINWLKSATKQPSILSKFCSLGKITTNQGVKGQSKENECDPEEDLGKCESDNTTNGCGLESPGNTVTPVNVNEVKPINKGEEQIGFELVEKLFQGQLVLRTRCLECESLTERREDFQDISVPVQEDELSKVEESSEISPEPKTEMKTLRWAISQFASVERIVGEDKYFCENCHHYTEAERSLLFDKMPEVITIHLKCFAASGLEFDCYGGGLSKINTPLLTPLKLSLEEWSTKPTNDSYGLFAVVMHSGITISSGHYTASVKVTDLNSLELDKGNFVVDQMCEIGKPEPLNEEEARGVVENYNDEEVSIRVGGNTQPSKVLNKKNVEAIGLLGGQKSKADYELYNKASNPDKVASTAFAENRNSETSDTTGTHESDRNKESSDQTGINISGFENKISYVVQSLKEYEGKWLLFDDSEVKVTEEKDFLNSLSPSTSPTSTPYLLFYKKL
Sequence of Cytochrome P450 3A4 (Homo sapiens) (P08684 whole entry, looked up): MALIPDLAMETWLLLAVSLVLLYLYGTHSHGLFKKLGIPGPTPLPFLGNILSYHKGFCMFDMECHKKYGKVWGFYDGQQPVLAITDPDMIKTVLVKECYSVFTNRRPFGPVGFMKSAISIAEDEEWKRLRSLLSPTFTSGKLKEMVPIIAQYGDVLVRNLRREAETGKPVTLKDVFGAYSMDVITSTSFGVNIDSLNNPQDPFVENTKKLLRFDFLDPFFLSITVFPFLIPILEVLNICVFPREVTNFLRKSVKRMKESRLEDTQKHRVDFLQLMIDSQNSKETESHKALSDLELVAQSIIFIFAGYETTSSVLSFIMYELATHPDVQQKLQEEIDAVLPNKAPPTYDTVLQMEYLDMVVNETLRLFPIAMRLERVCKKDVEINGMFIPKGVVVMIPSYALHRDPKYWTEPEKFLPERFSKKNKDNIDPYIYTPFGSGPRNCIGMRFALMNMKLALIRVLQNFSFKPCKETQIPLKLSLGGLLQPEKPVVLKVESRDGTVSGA
Sequence of Guanine nucleotide-binding protein G(i) subunit alpha-1 (Homo sapiens) (P63096 whole entry, looked up): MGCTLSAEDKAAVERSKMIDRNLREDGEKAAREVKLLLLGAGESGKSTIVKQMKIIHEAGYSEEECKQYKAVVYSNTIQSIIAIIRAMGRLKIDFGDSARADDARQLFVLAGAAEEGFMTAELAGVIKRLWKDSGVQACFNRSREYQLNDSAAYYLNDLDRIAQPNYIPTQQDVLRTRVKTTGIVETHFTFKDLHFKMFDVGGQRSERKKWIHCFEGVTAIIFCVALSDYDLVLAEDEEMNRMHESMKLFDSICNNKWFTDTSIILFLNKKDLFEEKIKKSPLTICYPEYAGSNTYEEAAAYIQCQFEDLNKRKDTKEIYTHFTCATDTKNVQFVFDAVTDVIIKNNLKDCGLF
Sequence of Alpha-galactosidase A (Homo sapiens) (P06280 whole entry, looked up): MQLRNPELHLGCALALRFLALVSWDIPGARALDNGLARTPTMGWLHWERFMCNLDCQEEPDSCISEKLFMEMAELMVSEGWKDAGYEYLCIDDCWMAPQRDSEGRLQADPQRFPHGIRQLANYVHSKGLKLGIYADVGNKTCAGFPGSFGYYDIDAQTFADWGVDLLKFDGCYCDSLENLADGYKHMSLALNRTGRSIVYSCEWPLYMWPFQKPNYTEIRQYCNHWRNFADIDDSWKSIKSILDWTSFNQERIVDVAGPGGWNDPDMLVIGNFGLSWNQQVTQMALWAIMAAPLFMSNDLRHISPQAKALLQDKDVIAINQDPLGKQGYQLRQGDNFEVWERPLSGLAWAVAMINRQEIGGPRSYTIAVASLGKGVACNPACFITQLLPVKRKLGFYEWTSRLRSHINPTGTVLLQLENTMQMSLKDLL

Regarding `N[C@](CC1c2ccccc2Oc2ccccc21)(C(=O)O)[C@@H]1C[C@@H]1C(=O)O`, the Potency in assay [1] is 31.6 µM (active); in assay [2], > 46 µM (inactive); in [3] it was > 46 µM (inactive). Moreover, the Potency entry in [4], in assay [5], in assay [7], in [8], in [9] and in assay [10] was “inactive” throughout. For the same compound, the activity change, negative = inhibition in assay [6] (at 57.5 µM (top of the series)) was 5.89% (inactive). Moreover, the results for the max response in [6] (setting [19]) and in assay [6] (setting [20]) were 12.4% and 20%, respectively.

Regarding `C[C@H](NC[C@H](O)CP(=O)(O)CC1CCCCC1)c1ccc(Cl)c(Cl)c1`, the results for the Potency in assay [1], in [2] and in [3] were 39.8 µM (active), > 46 µM (inactive) and > 46 µM (inactive), respectively. Also, the Potency result in [4], in assay [5], in assay [7], in assay [8], in assay [9] and in [10] was “inactive” throughout. The activity change, negative = inhibition in assay [6] (at 57.5 µM (top of the series)) is 4.93% (inactive). For the same compound, the max response in assay [6] (setting [19]) came out at 9.04%; in assay [6] (setting [20]), 17.2%.

Turning to `C[C@H](N=C(NC#N)Nc1ccncc1)C(C)(C)C`, the activity change, negative = inhibition in assay [11] was -27.9% (inactive); in assay [12] (at 17.2 µM (top of the series)), 5.32% (inactive); in [12] (at 38 µM (top of the series)), 6.54% (inactive); in assay [6] (at 25.7 µM (top of the series)) it was -0.699% (inactive). The Potency in assay [1] was 15.8 µM (active) and inactive; in assay [2], > 46 µM (inactive) and > 20.6 µM (inactive); in assay [3], > 46 µM (inactive) and > 20.6 µM (inactive). For the same compound, the activity, negative = inhibition was -8.19% (inactive) in assay [13] (at 17.2 µM (top of the series)) and -12.4% (inactive) in [13] (at 38 µM (top of the series)). Also, the Potency entry in [4], in [5], in assay [15], in assay [16], in assay [7] and in assay [8] was “inactive” each time. The Potency result in assay [9] and in assay [10] was “inactive” throughout. The outcome in [14], in assay [17] and in assay [18] was inactive. Moreover, the max response in [6] (setting [19]) is 1.19%; in assay [6] (setting [20]) it was -1.85%.

The values are drawn from PubChem BioAssay (NCATS).
